Results as given in PubChem BioAssay.
Where “and” joins values, the source holds several entries; their conditions need not be identical. Equal entries are not always repeated. Calls of active or inactive are those of the source.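 The calls were made as follows, unless noted: active = compounds whose cell count with miR-34 switched on is under 0.7 times the count with it off; inactive = the rest.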

Legend:
[1] = EMT-state selective cytotoxicity in co-culture – imaging, PC-3E GFP, TEM4-18 mCherry, primary screen (AID 1345086;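 active = compounds killing one labelled cell type while sparing the other, by normalised counts and ratio limits, not self-fluorescent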;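 as to all read-outs here: cells exposed to compound for 72 h before imaging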;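 as to red/green cell ratio (normalised): normalised mesenchymal count divided by normalised epithelial count so high means epithelial killing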); details: PC-3E GFP / TEM4-18 mCherry co-culture, imaging cell counts, at 1 µM; for red/green cell ratio (normalised): actives lie on both sides, counts scaled to control wells, 1 = unselective
[2] = viability loss with induced miR-34 in A549 – imaging, A549 dox-inducible miR-34, nuclei and caspase counts, primary screen (AID 1347080); details: A549 miR-34 inducible, Hoechst nuclei count, 48 h
[3] = molecular target: NAD(+) hydrolase SARM1 (Homo sapiens) (UniProt Q6SZW1); experiment: blocking NAD cleavage by SARM1 SAM-TIR – cell lysate, NAD-Glo luminescence (AID 1508614;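 active = compound whose remaining NAD level is above about 45 nM, limit read from the data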;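 also: higher remaining NAD means stronger inhibition of SARM1 NADase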); details: SAM-TIR HEK293T lysate NADase, at 1 µM, stronger effect = higher value
[4] = compounds altering viability of human ES cells (AID 493140; call rule not given here;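 also: cells exposed to compounds for four days before counting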); details: human embryonic stem cell survival screen; stronger effect = higher value
[5] = P. berghei load reduction in hepatocytes – cell-based, HepG2, luciferase luminescence, HepG2 viability, primary screen (AID 624349; in the data active = parasite load remaining mostly below about 12%, no sharp cut-off; inactive = mostly above about 10%;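 also: 100% = mean of DMSO negative control wells on the same plate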); details: P. berghei liver stage in HepG2, luciferase luminescence, concentration not given here; parasite load remaining: stronger effect = lower value; viability: measured here: HepG2 viability without parasites
[6] = MELAS cybrid and Rieske KO viability enhancers – cell-based, MELAS cybrids, Rieske KO mouse fibroblasts, CellTiter-Glo, primary screen (AID 1508586;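 active = mean z-score across replicates of 1.96 or higher in either the MELAS or the Rieske mutant cell line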;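 also: z relative to plate mean and SD of compound and empty wells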); details: low glucose
[7] = galactose survival enhancers in mitochondrial complex I cybrids – cell-based, galactose medium, ATP luminescence, primary screen (AID 1645843;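 active = z-score of at least 1.8 in each of two replicates, scored against plate mean and spread of sample wells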;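 also: positive z means more ATP and so rescue of galactose-driven cybrid death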); details: complex I mutant cybrid cells, 72 h, stronger effect = higher value
[8] = measured here: epithelial PC-3E GFP cell survival
[9] = measured here: mesenchymal TEM4-18 mCherry cell survival
[10] = stronger effect = lower value, cell number ratio, induced over uninduced
[11] = measured here: relative caspase fold change +Dox/-Dox
[12] = measured here: total cells with miR-34 induction, stronger effect = lower value
[13] = measured here: total cells without miR-34 induction
[14] = MELAS cybrid survival, CellTiter-Glo 48 h, stronger effect = higher value
[15] = Rieske KO mouse fibroblast survival, CellTiter-Glo 72 h

Sequence of NAD(+) hydrolase SARM1 (Homo sapiens) (Q6SZW1 whole entry, looked up): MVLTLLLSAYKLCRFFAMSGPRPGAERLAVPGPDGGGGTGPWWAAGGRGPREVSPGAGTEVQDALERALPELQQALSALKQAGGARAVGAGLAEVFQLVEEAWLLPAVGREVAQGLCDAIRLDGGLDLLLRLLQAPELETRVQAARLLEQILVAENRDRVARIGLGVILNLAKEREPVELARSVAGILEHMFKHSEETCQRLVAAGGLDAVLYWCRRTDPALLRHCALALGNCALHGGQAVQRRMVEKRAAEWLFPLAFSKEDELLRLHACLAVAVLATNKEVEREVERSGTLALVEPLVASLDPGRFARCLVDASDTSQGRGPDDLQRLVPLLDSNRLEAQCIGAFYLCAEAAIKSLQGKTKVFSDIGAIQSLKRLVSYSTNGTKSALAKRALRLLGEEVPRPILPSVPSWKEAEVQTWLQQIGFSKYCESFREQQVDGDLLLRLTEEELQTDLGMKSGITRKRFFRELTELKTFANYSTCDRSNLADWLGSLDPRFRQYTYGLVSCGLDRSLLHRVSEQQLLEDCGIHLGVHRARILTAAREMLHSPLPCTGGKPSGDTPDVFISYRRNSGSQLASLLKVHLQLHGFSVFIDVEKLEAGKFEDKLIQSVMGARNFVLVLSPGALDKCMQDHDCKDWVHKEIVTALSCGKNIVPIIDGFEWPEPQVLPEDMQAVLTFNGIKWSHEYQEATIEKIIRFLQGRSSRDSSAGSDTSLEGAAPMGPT

SMILES: C=COCC(F)(F)F
- red/green cell ratio (normalised) [1]: 0.85 (inactive)
- normalised cell number [1, 8]: 1.12
- normalised cell number [1, 9]: 0.96
- fold change [2, 10]: 0.911 (inactive)
- fold change [2, 11]: 0.971
- cell count [2, 12]: 9000
- cell count [2, 13]: 9870
- remaining NAD [3]: 10 nM (inactive)

SMILES: Oc1ccc2ccccc2c1
- red/green cell ratio (normalised) [1]: 0.96 (inactive)
- normalised cell number [1, 8]: 0.82
- normalised cell number [1, 9]: 0.79
- fold change [2, 10]: 0.874 (inactive)
- fold change [2, 11]: 1.01
- cell count [2, 12]: 7170
- cell count [2, 13]: 8200
- remaining NAD [3]: 10 nM (inactive)

SMILES: NC(N)=NCC1COC2(CCCCC2)O1 (stereo not given)
- survival [4]: 5.58 (inactive)
- parasite load remaining [5]: 70.3% (inactive)
- viability [5]: 91.8%
- red/green cell ratio (normalised) [1]: 1.08 (inactive)
- normalised cell number [1, 8]: 1.11
- normalised cell number [1, 9]: 1.2
- fold change [2, 10]: 0.907 (inactive)
- fold change [2, 11]: 1.21
- cell count [2, 12]: 9550
- cell count [2, 13]: 10500
- z-score [6, 14]: 0.764 (inactive)
- z-score [6, 15]: 0.202
- remaining NAD [3]: 10 nM (inactive)

SMILES: CC(O)CC(C)(C)O (stereo not given)
- red/green cell ratio (normalised) [1]: 0.94 (inactive)
- normalised cell number [1, 8]: 1
- normalised cell number [1, 9]: 0.94
- fold change [2, 10]: 0.91 (inactive)
- fold change [2, 11]: 0.891
- cell count [2, 12]: 8730
- cell count [2, 13]: 9590
- remaining NAD [3]: 10 nM (inactive)

SMILES: OCc1ccccc1
- red/green cell ratio (normalised) [1]: 0.94 (inactive)
- normalised cell number [1, 8]: 1.12
- normalised cell number [1, 9]: 1.05
- fold change [2, 10]: 0.891 (inactive)
- fold change [2, 11]: 0.934
- cell count [2, 12]: 8280
- cell count [2, 13]: 9290
- remaining NAD [3]: 10 nM (inactive)

SMILES: O=C1/C(=C/c2cccs2)CCC/C1=C\c1cccs1
- red/green cell ratio (normalised) [1]: 1 (inactive)
- normalised cell number [1, 8]: 0.96
- normalised cell number [1, 9]: 0.97
- fold change [2, 10]: 0.964 (inactive)
- fold change [2, 11]: 1.06
- cell count [2, 12]: 7510
- cell count [2, 13]: 7800
- remaining NAD [3]: 10 nM (inactive)

SMILES: C[N+](C)(CCOc1ccccc1)Cc1ccccc1
- parasite load remaining [5]: 72.5% (inactive) and 56.2% (inactive)
- viability [5]: 93.8% and 115%
- red/green cell ratio (normalised) [1]: 0.65 (inactive)
- normalised cell number [1, 8]: 1.19
- normalised cell number [1, 9]: 0.77
- fold change [2, 10]: 0.899 (inactive) and 0.879 (inactive)
- fold change [2, 11]: 1.23 and 5.07
- cell count [2, 12]: 9230 and 11800
- cell count [2, 13]: 10300 and 13400
- z-score [6, 14]: 0.608 (inactive)
- z-score [6, 15]: 0.271
- remaining NAD [3]: 10 nM (inactive)

SMILES: Nc1ccccc1S(N)(=O)=O
- survival [4]: 5.17 (inactive)
- parasite load remaining [5]: 63.3% (inactive)
- viability [5]: 93.8%
- red/green cell ratio (normalised) [1]: 0.77 (inactive)
- normalised cell number [1, 8]: 1.18
- normalised cell number [1, 9]: 0.91
- fold change [2, 10]: 0.888 (inactive)
- fold change [2, 11]: 1.35
- cell count [2, 12]: 9840
- cell count [2, 13]: 11100
- z-score [6, 14]: 0.695 (inactive)
- z-score [6, 15]: -0.362

SMILES: Cc1ccc(S(=O)(=O)NCl)cc1
- red/green cell ratio (normalised) [1]: 0.85 (inactive)
- normalised cell number [1, 8]: 0.97
- normalised cell number [1, 9]: 0.83
- fold change [2, 10]: 0.925 (inactive)
- fold change [2, 11]: 0.99
- cell count [2, 12]: 8910
- cell count [2, 13]: 9630
- remaining NAD [3]: 10 nM (inactive)

SMILES: O=C(O)Cc1cc(I)c(Oc2ccc(O)c(I)c2)c(I)c1
- survival [4]: 18.8 (inactive)
- parasite load remaining [5]: 35.5% (inactive) and 118% (inactive)
- viability [5]: 46% and 91.7%
- red/green cell ratio (normalised) [1]: 0.98 (inactive)
- normalised cell number [1, 8]: 1.1
- normalised cell number [1, 9]: 1.08
- fold change [2, 10]: 1.03 (inactive) and 0.918 (inactive) and 0.892 (inactive)
- fold change [2, 11]: 0.599 and 1.29 and 1.64
- cell count [2, 12]: 7190 and 8760 and 9000
- cell count [2, 13]: 6990 and 9530 and 10100
- z-score [6, 14]: -0.0879 and -3.89 (inactive)
- z-score [6, 15]: 5.02 and -3.53
- remaining NAD [3]: 10 nM (inactive)

SMILES: CCN(CC)CCOCCOC(=O)C(CC)(CC)c1ccccc1
- red/green cell ratio (normalised) [1]: 1.07 (inactive)
- normalised cell number [1, 8]: 0.85
- normalised cell number [1, 9]: 0.9
- fold change [2, 10]: 0.879 (inactive) and 0.86 (inactive)
- fold change [2, 11]: 0.849 and 0.967
- cell count [2, 12]: 7300 and 7460
- cell count [2, 13]: 8310 and 8670
- z-score [6, 14]: -0.986 (inactive)
- z-score [6, 15]: -0.272
- remaining NAD [3]: 10 nM (inactive)
- z-score [7]: -0.65 (inactive)

SMILES: NC1CCN(c2c(F)cc3c(=O)c(C(=O)O)cn(C4CC4)c3c2Cl)C1 (stereo not given)
- parasite load remaining [5]: 12.5% (inactive)
- viability [5]: 73%
- red/green cell ratio (normalised) [1]: 1.1 (inactive) and 0.63 (inactive)
- normalised cell number [1, 8]: 1 and 1.34
- normalised cell number [1, 9]: 1.09 and 0.84
- fold change [2, 10]: 0.917 (inactive) and 0.881 (inactive)
- fold change [2, 11]: 1.1 and 1.36
- cell count [2, 12]: 7910 and 9140
- cell count [2, 13]: 8620 and 10400
- z-score [6, 14]: 0.53 (inactive) and 0.358 (inactive)
- z-score [6, 15]: -0.371 and 0.0233
- remaining NAD [3]: 10 nM (inactive)
- z-score [7]: 0.72 (inactive)

SMILES: CCC[C@@H]1C[C@@H](C(=O)N[C@@H](C2O[C@H](SC)[C@H](O)[C@@H](O)[C@H]2O)[C@H](C)Cl)N(C)C1 (stereo not given in full)
- survival [4]: 18.7 (inactive)
- parasite load remaining [5]: 39.2% (inactive) and 98.8% (inactive) and 83.4% (inactive)
- viability [5]: 46.1% and 89% and 92.6%
- red/green cell ratio (normalised) [1]: 1.26 (inactive)
- normalised cell number [1, 8]: 1.17
- normalised cell number [1, 9]: 1.47
- fold change [2, 10]: 0.895 (inactive) and 0.881 (inactive)
- fold change [2, 11]: 1.74 and 1.41
- cell count [2, 12]: 9010 and 10700
- cell count [2, 13]: 10100 and 12200
- z-score [6, 14]: 0.619 (inactive)
- z-score [6, 15]: -0.624

SMILES: CC(=O)Oc1cccc(C)c1
- red/green cell ratio (normalised) [1]: 1.03 (inactive)
- normalised cell number [1, 8]: 0.86
- normalised cell number [1, 9]: 0.89
- fold change [2, 10]: 0.912 (inactive)
- fold change [2, 11]: 1.13
- cell count [2, 12]: 8300
- cell count [2, 13]: 9090
- remaining NAD [3]: 10 nM (inactive)

SMILES: O=C(Nc1ccccc1)c1ccccc1O
- parasite load remaining [5]: 67.6% (inactive)
- viability [5]: 101%
- red/green cell ratio (normalised) [1]: 1 (inactive)
- normalised cell number [1, 8]: 1.39
- normalised cell number [1, 9]: 1.39
- fold change [2, 10]: 0.912 (inactive) and 0.877 (inactive)
- fold change [2, 11]: 0.72 and 3.66
- cell count [2, 12]: 7720 and 10000
- cell count [2, 13]: 8460 and 11400
- z-score [6, 14]: -0.183 (inactive)
- z-score [6, 15]: -0.206
- remaining NAD [3]: 10 nM (inactive)

SMILES: CC(C)[C@H](N)C(=O)OCC(CO)OCn1cnc2c(=O)[nH]c(N)nc21 (stereo not given in full)
- red/green cell ratio (normalised) [1]: 0.79 (inactive)
- normalised cell number [1, 8]: 1.28
- normalised cell number [1, 9]: 1.01
- fold change [2, 10]: 0.935 (inactive)
- fold change [2, 11]: 0.843
- cell count [2, 12]: 8710
- cell count [2, 13]: 9320
- remaining NAD [3]: 10 nM (inactive)

SMILES: O=C1c2ccccc2C(=O)C1c1ccc(Cl)cc1
- red/green cell ratio (normalised) [1]: 0.87 (inactive)
- normalised cell number [1, 8]: 1.18
- normalised cell number [1, 9]: 1.03
- fold change [2, 10]: 0.921 (inactive)
- fold change [2, 11]: 1.21
- cell count [2, 12]: 7610
- cell count [2, 13]: 8270
- remaining NAD [3]: 10 nM (inactive)
